Bioassay records (PubChem BioAssay)
HTT cytoprotect: protects HTT-Q103 PC12 cells, measured by ATP | AID 1471 | PC12 HTT-Q103 induced, cytoprotection, ATP luminescence, 40 h | Potency, µM (highest dose often 56.4 µM), for the others: cytoprotection (ATP increase), usual class: activators | hit rate 0.14% among 230,000; note: % of control where 0% means no effect; nearly all actives have a fitted effect of over 45% in size
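Compounds were screened for protection of PC12 cells against cell death after tebufenozide induction (100 nM final) of mutant Huntingtin exon 1 (Q103) fused to GFP.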
LMNA splice mod: changes lamin A minigene splicing in HeLa cells; HeLa LMNA splicing GFP/RFP minigene ratio, 48 h; Potency, µM (highest dose often 46.1 µM), for the others: at the highest dose ratio change, negative = inhibition, most hits filed as inhibitors; hit rate 0.01% among 200,000; active = well fitted inhibition curve with a large enough effect in the signal ratio, with a control signal flat, not every such curve was filed as active; inconclusive = small, poorly fitted or top-dose-only effect, or effect the other way, or a change in a side signal; the % refers to the signal ratio; note: % is set by controls: 0 for no effect and ±100 for the full control effect
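S3 HeLa cells stably expressing lamin A-EGFP splicing minigene plus DsRed2, 600 cells/well, 48 h compound exposure at 37C. Laser-scanning cytometry; analysed as GFP (500-530 nm)/RFP (575-640 nm) total intensity ratio; 0.5% DMSO vehicle.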
HTT aggregate: reduces HttQ103-GFP aggregates in PC12 cells | PC12 HttQ103-GFP aggregates, Acumen cytometry, 40 h | Potency, µM (top dose mostly 46.1 µM), inactives show top-dose activity change, negative = inhibition, actives largely listed as inhibitors | hit rate 1.1% among 220,000 | AID 1688; note: % is set by controls: 0 for no effect and ±100 for the full control effect; nearly all actives have a fitted effect of over 60% in size
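Huntingtin Q103 exon 1–GFP aggregates in induced PC12 cells (100 nM tebufenozide) were quantified by cytometry from lysates, with compounds dosed in titration.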
ALDH1A1 block: blocks purified human ALDH1A1 activity; Purified ALDH1A1, NADH fluorescence, propionaldehyde substrate; hit rate 7.3% among 220,000; P00352; Potency, µM (doses to about 75.3 µM), for inactives: at the top dose activity, negative = inhibition, hits mostly inhibitors; active = well fitted inhibition curve with a large enough effect, not every such curve was filed as active; inconclusive = small, poorly fitted or top-dose-only effect, or another doubt; inactive = no such curve, though single readings can be large or run the other way;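 note: plate controls were no enzyme wells and a reference inhibitor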
HPGD block: blocks human HPGD enzyme activity; hit rate 4.3% among 150,000; Potency, µM, for the others: top-dose activity change, negative = inhibition, hits mostly inhibitors; AID 894; purified HPGD, NADH fluorescence kinetic, PGE2 substrate; active = well fitted inhibition curve with a large enough effect, not every such curve was filed as active; inconclusive = small, poorly fitted or top-dose-only effect, or another doubt; inactive = no such curve, though single readings can be large or run the other way; note: % is set by controls: 0 for no effect and ±100 for the full control effect
Target sequence (P15428 whole entry, looked up): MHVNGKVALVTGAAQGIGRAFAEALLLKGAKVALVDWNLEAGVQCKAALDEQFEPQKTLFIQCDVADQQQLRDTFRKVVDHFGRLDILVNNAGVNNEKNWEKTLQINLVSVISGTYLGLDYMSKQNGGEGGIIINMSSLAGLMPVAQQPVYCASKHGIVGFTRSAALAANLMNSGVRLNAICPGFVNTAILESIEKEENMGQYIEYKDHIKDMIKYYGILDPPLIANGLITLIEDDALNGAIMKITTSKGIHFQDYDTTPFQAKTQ
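20 nM HPGD preincubated 15 min at room temperature with compound in 50 mM Tris-HCl pH 8, 0.01% Tween 20. Started with 1 mM NAD+ and 30 uM prostaglandin E2; NADH fluorescence (360/450 nm) read 5 times over 30-s intervals, last minus first.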
The depositor's hits bear a star; u = inconclusive; x = no result given; [ ] = remark or other dose. Shown are actives, neighbours in structure and some others; about 8.8% of the full set was active somewhere. Unless noted, calls come from the whole dose curve; as a rule, active = well fitted curve in the direction sought with a large enough effect; inconclusive = small, poorly fitted or top-dose-only effect, or another doubt; inactive = no such curve, though single readings can be large; an effect the other way counts as inactive or inconclusive. Potency is the fitted concentration of half-maximal effect.

SMILES	HTT cytoprotect	LMNA splice mod	HTT aggregate	ALDH1A1 block	HPGD block
COC(=O)c1ccc(C2NC(=O)c3c(sc(C)c3C)N2)cc1 (stereo unspecified)	0%[10 µM]	x	0%[9.22 µM]	24µM*	x
COc1ccc(Cn2nnnc2C(c2cc(OC)ccc2OC)N2CCC(C(N)=O)CC2)cc1 (stereo unspecified)	16%[10 µM]	u	u	14µM*	-5%
O=C(c1cc2ccccc2cc1OCC(O)CN1CCCCC1)N1CCCCC1 (stereo unspecified)	-20%	3%	-5%	u	11µM*
N#C/C(=C(/O)CSc1ccccn1)c1nc2ccccc2s1	-47%	x	-2%	8.9µM*	x
Cc1cc(C(=O)Nc2ccc3nc(C)sc3c2)c2ccccc2n1	-12%[10 µM]	x	-6%[9.22 µM]	x	x
CC(C)(C=O)C1=CC(=O)c2ccccc2C1=O	-45%[10 µM]	u	u	1.6µM*	7.1µM*
COc1ccc(C(=O)/C=C/c2ccc(OC)c(COc3ccccc3F)c2)cc1	7%[10 µM]	-21%	8%	2.5µM*	-25%
CN1CCc2nc3sc(C(=O)NCc4ccccc4)c(N)c3cc2C1	-63%	u	5%[9.22 µM]	25µM*	x
Cc1ccc(NC(=S)NCCSc2ccc(Cl)cc2)c(C)c1	1.8µM*	u	6%	u	-21%
CNc1ncnc2ccc(-c3ccccc3C)cc12	-35%	2%	x	-8%	x
O=C1NCCCN1Cc1ccc(F)cc1	-11%	1%	0%	2%	-14%
c1ccc(CCN2CCN(c3ncnc4c3cnn4-c3ccccc3)CC2)cc1	-14%	u	-19%	28µM*	-8%
COc1ccc(C(NC(=O)c2ccc(F)cc2)c2ccccc2)cc1 (stereo unspecified)	-24%[10 µM]	-10%	13%	22µM*	x
CC(NC(=O)CCCCCCN1C(=O)c2ccccc2C1=O)c1ccc2c(c1)CCCC2 (stereo unspecified)	-15%[10 µM]	u	10µM*	u	-13%
COc1ccc(-n2c(=O)c(-c3ccc(Cl)cc3)nc3cnc(N4CCOCC4)nc32)cc1	-5%	x	x	u	-13%
CCCCC/C=C\C/C=C\C/C=C\C/C=C\CCCC(=O)O[C@H](COCCCCCCCCCCCCCCCC)COP(=O)([O-])OCC[N+](C)(C)C	u	x	x	u	-13%
CCc1ccc(Sc2cc(C(=O)NCc3ccccc3OC)c3ccccc3n2)cc1	x	-18%[46 µM]	x	x	x
Cc1occc1C(=O)N1CCN(c2ccc(Cl)c(Cl)c2)CC1	6%[10 µM]	u	11µM*	u	-19%
COCCCNC(=O)c1ccc(N2CCOCC2)c(NS(=O)(=O)c2ccc(OC)cc2)c1	-4%	-6%	-9%	u	-7%
CC(=O)Nc1ccc2c(c1)n(C)c(=O)n2C	2%	24%	8%	3%	-8%
O=C(Oc1oc(-c2ccco2)nc1C=Nc1ccccc1)c1ccoc1	-15%	9%	13%[9.22 µM]	u	5µM*
O=C(O)c1cccc(Cn2c(Cl)c(/C=N/NC(=O)c3cc4ccccc4cc3O)sc2=O)c1	2%[10 µM]	x	5%[9.22 µM]	10µM*	x
CCN(CC)C(=O)c1sc(NC(=O)c2ccc(Br)o2)c(C(=O)OC)c1C	-31%	16%	-24%	u	16µM*
Cc1cc(Nc2ccccc2)n(-c2ccccc2)n1	-5%	28%	3%	-1%	18µM*
CC1CCCC(NC(=O)CSc2nnc(N)s2)C1C (stereo unspecified)	16%	7%	10%	u	28µM*
SMILES	HTT cytoprotect	LMNA splice mod	HTT aggregate	ALDH1A1 block	HPGD block
O=C1Nc2ccccc2/C1=C/C(=O)c1cccs1	2%	-2%	u	u	u
COC(=O)CCC(=O)OC1(C)C(=O)C2=CN(Cc3ccc(OC)cc3)C(c3ccc(OC)cc3)=CC2=C(Br)C1=O (stereo unspecified)	1%[10 µM]	-4%[9.22 µM]	x	3.2µM*	-12%
S=c1[nH]nc(-c2ccc3ccccc3n2)n1-c1ccc2ncccc2c1	x	6%	14%	-16%	13µM*
COc1ccc(-c2nc(-c3ccccc3)c(-c3cc([N+](=O)[O-])ccc3C)[nH]2)cc1O	-58%	u	-31%	-12%	-10%
C/C(=N/NC(=O)CNc1ccc(C)cc1)c1ccc(Cl)cc1	17%[10 µM]	-16%	4%	u	-9%
CCOCCCNc1nc(C)nc2c1nnn2Cc1c(F)cccc1Cl	-33%	4%[46 µM]	-6%	8.9µM*	x
Cc1ccc(CCC(=O)Nc2nccs2)o1	-3%[10 µM]	13%	-16%	u	28µM*
O=C(CCSCc1ccccc1Cl)NCc1ccc(F)cc1Cl	x	-18%[46 µM]	x	x	x
CC1=C(C)C(=O)C(CCCCC#CCCCC#CCO)=C(C)C1=O	9%	u	26%	14µM*	u
COc1cccc(-c2[nH]nc3c2C(c2ccoc2)C(C#N)=C(N)O3)c1 (stereo unspecified)	-2%	8%	-6%[9.22 µM]	13µM*	28µM*
CCOc1ccc(NC(=S)N2CCN(CCN3C(=O)c4cccc5cccc(c45)C3=O)CC2)cc1	-5%[10 µM]	x	-7%	u	x
O=C(c1ccccc1)N1CCN(c2ncnc3sc4c(c23)CCC4)CC1	0%[10 µM]	u	35µM*	1.3µM*	-14%
CCCN1CN(c2ccccc2)C(=S)N(c2ccccc2)C1	-9%[10 µM]	x	-7%[9.22 µM]	x	x
O=C(CSc1nc2nn(-c3ccccc3)c(=O)c-2c2n1CCCCC2)NCCc1ccccc1	4%[10 µM]	-4%[46 µM]	2%	-4%	x
CCOC(=O)C1(C)C=C(Nc2ccc(O)cc2)C(=O)N1c1ccc(O)cc1 (stereo unspecified)	8%[10 µM]	u	17%[9.22 µM]	3.5µM*	-6%
CCc1ccccc1NCC(=O)Nc1ccccc1C(=O)OC	19%[10 µM]	-9%	u	u	x
Cc1cc(-c2n[nH]c(=S)n2/N=C/c2ccc(C)s2)n[nH]1	20%[10 µM]	8%	2%	-10%	25µM*
CCc1nc(N2CCCCC2)c2oc3ccccc3c2n1	-36%	u	-19%	13µM*	-12%
Cc1cccc(-c2nsc(SCC(=O)NCc3ccco3)n2)c1	-12%	u	4%	u	u
COc1ccc(/C=N/Nc2nnc(-c3ncc[nH]3)c3ccccc23)cc1	-42%	6%	u	5%	-2%
CCCCNc1ccc2c3c(cccc13)C(=O)N(CCCC)C2=O	-16%[10 µM]	x	u	x	x
COc1ccc(OCC(=O)Nc2cccc(C(=O)Nc3ccccc3C(=O)O)c2)cc1	x	13%	13%	20µM*	u
CN(C)C(=O)c1ccc(-c2nccc(NCc3cccnc3)n2)cc1	-17%	8%	x	2%	14µM*
